Compound activity as filed in PubChem BioAssay.
In the library only some 1% were active in any assay of this set; here they are far more common.
Mtb BioA inh = M. tuberculosis BioA enzyme inhibitors, primary screen, biochemical, plate reader, single point, HTS | inhibition, % at 9.99 µM | AID 602481, 2012 | 360,000 compounds, 0.096% hits | purified M. tuberculosis BioA enzyme; in the data active = inhibition above about 40%
PrP 5UTR inh = inhibition of PrP 5' UTR reporter expression; cell-based PrP 5' UTR mRNA reporter, plate reader; AID 488862, 2010; 340,000 compounds, 0.35% hits; inhibition, % (no concentration beside the values); in the data active = inhibition above about 52%; also: 0 = median of the neutral control wells
Mtb hypoxia rep = PubChem AID 1159583; M. tuberculosis hypoxia-regulated fluorescent reporter, fluorescence; fluorescence inhibition, % (no concentration beside the values); 300,000 compounds, 0.1% hits; in the data active = fluorescence inhibition mostly above about 23%, no sharp cut-off; inactive = mostly below about 17%
TcdB GH inh = TcdB glycohydrolase inhibitors, primary screen, biochemical, single point, plate reader. Toxin B (Clostridioides difficile), P18177. TcdB glycohydrolase enzymatic assay. inhibition, % at 9.99 µM. 350,000 compounds, 0.24% hits; in the data active = inhibition above about 10%
PriA SSB inh = inhibitors of Klebsiella pneumoniae PriA binding to SSB C-terminal tail, primary screen, biochemical, AlphaScreen; PriA–SSB C-terminal tail interaction (Klebsiella pneumoniae); AlphaScreen SSBct-PriA binding, biotinylated peptide; inhibition, % at 33 µM; 430,000 compounds, 0.6% hits; AID 1272365, 2023; in the data active = inhibition mostly above about 37%, no sharp cut-off; inactive = mostly below about 20%;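 also: plate controls were negative control peptide for no effect and reference peptide for full effect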
FadD28 FP inh = inhibitors of FadD28 bisubstrate probe binding, primary screen, biochemical, fluorescence polarization, single point. inhibition, % at 12.5 µM. 360,000 compounds, 0.22% hits. AID 588549, 2011. Mycobacterium tuberculosis FadD28 fatty-acid-AMP ligase; in the data active = inhibition above about 8.5%, passing the limit was not always enough
Starred values were filed as active, the others as inactive; ! = a repeat was not active.

O=C(COC(=O)c1cc(Cl)nc(Cl)c1)NCCc1ccc(F)cc1 was read as Mtb BioA inh 0.7, PrP 5UTR inh -6.8, Mtb hypoxia rep 25.5*, TcdB GH inh -2.8, PriA SSB inh -4.7 and FadD28 FP inh -3.8.
Screening O=C(O)C(c1ccccc1)N1C(=O)/C(=C\c2ccc(-c3ccc(Br)cc3)o2)SC1=S (stereo unspecified) returned Mtb BioA inh 17.5, PrP 5UTR inh -16.2, TcdB GH inh 1.7, PriA SSB inh -11.4 and FadD28 FP inh 27.5*.
`CN(C)CCCN(C(=O)c1cc2cc([N+](=O)[O-])ccc2s1)c1nc2cc3c(cc2s1)OCCO3` gave Mtb BioA inh -1.9, PrP 5UTR inh -2.0, TcdB GH inh -0.1, PriA SSB inh 46.0*! and FadD28 FP inh -1.8.
For C/C(=N/NC(=S)NCCc1ccccc1)c1ccco1 the results were PriA SSB inh 62.0*.
Cc1c(Cl)cccc1NS(=O)(=O)c1ccc2c(c1)C1C=CCC1C(c1ccc(C(=O)O)cc1)N2 (stereo unspecified) was read as PrP 5UTR inh -32.5, Mtb hypoxia rep 3.2, PriA SSB inh 23.6 and FadD28 FP inh 27.7*.
Screening COc1cc(NC(=O)NCC(c2ccc3c(c2)CCN3C)N2CCOCC2)cc(OC)c1 (stereo unspecified) returned PriA SSB inh 7.0.
`CCC1CCc2c(sc3c2C(=O)NC(c2ccccn2)N3)C1` (stereo unspecified) gave PriA SSB inh 45.2.
Cn1ccc2cc(C(=O)Nc3nc(-c4ccccn4)cs3)ccc21 was read as PriA SSB inh 110.5*.
Screening CCN(CC)C(=O)c1ccc2c(c1)C1C(Cl)C(Sc3ccccc3[N+](=O)[O-])CC1C(C(=O)O)N2 (stereo unspecified) returned PrP 5UTR inh -15.1, Mtb hypoxia rep -2.7, PriA SSB inh 63.6* and FadD28 FP inh 34.5*.
`CC(=O)c1ccc2c(c1)C1C=CCC1C(c1ccc(S(=O)(=O)N3CCOCC3)cc1)N2` (stereo unspecified) gave PrP 5UTR inh -19.1, Mtb hypoxia rep -3.9, PriA SSB inh -8.5 and FadD28 FP inh -4.6.
`Cc1cc2cc(CNS(=O)(=O)c3ccc4ccccc4c3)ccc2n1C` gave Mtb BioA inh -1.3, PrP 5UTR inh -5.6, Mtb hypoxia rep 3.2, TcdB GH inh 0.9, PriA SSB inh 28.4 and FadD28 FP inh 0.8.
Screening FC(F)(F)c1cc(Cl)c2nc(-c3ccccc3)c(Cc3ccsc3)n2c1 returned TcdB GH inh 10.4*.
`CCC(=O)Nc1ccc(S(=O)(=O)N2CCC3(CC2)OCCS3)c(C)c1` gave PriA SSB inh -7.0.
Screening CCCCCCCCCCCCCCSCc1ccc(O)c2ncccc12 returned PriA SSB inh 57.5.
C#CCN(C)Cc1ccc(O)c2ncccc12 was read as PriA SSB inh 109.5*.
CC1(C(=O)NC2CCCC2)CCC(=O)N1CCC1=CCCCC1 (stereo unspecified) was read as Mtb BioA inh -0.7, PrP 5UTR inh -9.6, PriA SSB inh 2.2 and FadD28 FP inh -4.6.
C=CCN1C(=O)C(C)(C)COc2ccc(NC(=O)COCC)cc21 was read as PriA SSB inh 21.0.
Screening Cc1ccc(-n2c(=S)sc3c(=O)n(-c4ccccc4C)c(SCC(=O)O)nc32)cc1C returned Mtb BioA inh 2.2, PrP 5UTR inh -12.6, Mtb hypoxia rep 5.0, TcdB GH inh 1.1, PriA SSB inh -0.1 and FadD28 FP inh -0.1.
For CC(C)NC(=O)Nc1cccc2c1O[C@H](CN(C)Cc1ccccc1)[C@@H](C)CN([C@@H](C)CO)C2=O the results were Mtb BioA inh -0.5 and TcdB GH inh 0.4.
`CN(C)c1ccc(C=C2C=CC=C2)cc1` gave Mtb BioA inh 0.0, PrP 5UTR inh -67.2, Mtb hypoxia rep 7.1, TcdB GH inh 3.8, PriA SSB inh 41.1* and FadD28 FP inh -1.9.
Screening CC(C)(C)C(=O)Nc1ccc2c(c1)OCCOCCOc1cc(NC(=O)C(C)(C)C)ccc1OCCOCCO2 returned PrP 5UTR inh -16.4, Mtb hypoxia rep 35.8*, TcdB GH inh 3.8, PriA SSB inh 2.1 and FadD28 FP inh -3.2.
`O=C(c1ccccc1F)N1CCN(c2ccc([N+](=O)[O-])c3cccnc23)CC1` gave PrP 5UTR inh -18.5, Mtb hypoxia rep 10.2, TcdB GH inh 12.3*, PriA SSB inh 7.5 and FadD28 FP inh -0.5.
